The supplement of paper PMC6555819

The sequences below were run on LXRb:RXRa (NR concentration 270 nM, RXRa partner concentration 90 nM) (assay: PBM binding z-score (relative to random genomic background probes); higher = stronger binding; sequences stand for … in GC…GCGATTGACAGCGTAGAATGAAGG).
Procedure, shortened: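 Binding z-scores take random background probes as their reference. They come from custom Agilent 4×180K protein-binding microarrays incubated 1 h with ligand-free nuclear receptor dimers, with antibodies against each partner (one per run) detecting binding. Scanned fluorescence was regression-normalized.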

| Sequence | PBM binding z-score |
| --- | --- |
| TCTCGGAGGACACGAAGGTCAGAGCCTTCCAGAG | 1.35 |
| ACAGACAGGTGAGTGAAGGTAACGCAGCTGGACG | -0.215 |
| AGTCAAAGTTCAGGACGAGGTATCGTAAAGCACG | 1.59 |
| TCTAGTTGGTCACGGCGGTCACACACGACGGGTA | 0.799 |
| ACTGACGGGTCAACGAGGTTATAGCACGCGTATA | 3.43 |
| TCGAGTAGGTTAGGGGCAATCAGAATGGCGTCGA | 0.715 |
| AGAATGAGGTTAAGATCAGCGAAACAGAATACAT | 1.54 |
| TCAGACAAGTGAAGGTAACTCAGGTACGCAGTCG | 0.561 |
| ACTATTAGTTGACTTAGGGCAACCGCTACGACGC | -0.056 |
| ATGTGTAGGTTAAGGGTCATTCAGGTTGGTTCGC | 4.71 |
| CAAACTCGGTCACGAAAGGTCAAAGTCGAATGAC | 6.5 |
| ATATATAGGTTACATCCGGGTCATTCAGGCTATG | 3.45 |
| AGAATGAGGTTACCAAAGATCATGGAAACGCTTG | 3.98 |
| TTACCAAGCTGAAAGGTCGTTGATGCACGCCTTG | 1.04 |
| CTCGAAAGGTCGTGCTCAGCTGAGTATACCAAAC | 3.26 |
| ACCGAAAGGTCGACGAGGTGAGTATACACCGTTT | 2.83 |
| AGCATGAGGTTATTAAGATCAGGGAATTGCGGTC | 1.14 |
| AGAACGAGGGCAATGATTTGATAGCACGGGTGGC | 0.168 |
| TCATATAGGTAATACAGGTGACAGTCGGCATCTA | 0.966 |
| CCTAGCAGGCCAATCTGGGCCACTCAAGGCTTGA | -1.18 |
| CCAAACAGGTGAGAAGGTAACTCAGCCTCGATTA | -0.138 |
| GTTAGTTGGTCAGTAAAAGGTCACACACCGGTCG | 3.94 |
